This is a sample that favours compounds with a hit; in the whole collection about 3.6% have one here.
LMP1 NFkB inh = reduces LMP1-driven NF-kappaB luciferase signal; 350,000 compounds, 0.69% hits; AID 504558; inhibition, % at 12.5 µM; LMP1-induced NF-kappaB luciferase reporter cells, luminescence; in the data active means inhibition above about 41%; inconclusive means no clear call, values can overlap the other calls
HSF1 activator = increases HSF-1 driven luciferase reporter signal. NIH3T3-HGL HSF-1 luciferase reporter, MG132, 8 h; 100% = twice DMSO control signal. activation, % at 9 µM. 300,000 compounds, 1.7% hits. AID 504408;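 active means mean replicate activation of at least 50% with a set share of replicates each reaching 50%; inconclusive means only one of those two conditions met; inactive means mean below 50% and too few replicates reaching it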
HSF1 inh = HSF1 inhibition; 300,000 compounds, 0.77% hits; activity change, negative = inhibition, % at 7.5 µM (by protocol); NIH3T3-HGL HSE-luciferase, MG132-induced, luminescence 8 h; stronger effect = lower value;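 active means more than half of replicate wells show activity change below -50%, luminescence cut by over half; inconclusive means some wells, but at most half, below -50%; inactive means no replicate well below -50%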;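 further: luciferase reports HSF-1 transcriptional activity via heat shock element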
LGR2 antag = inhibitors of bursicon-induced Drosophila LGR2 receptor cAMP signaling; inhibition, % at 9.99 µM; AID 720647; 380,000 compounds, 0.35% hits; HEK293 LGR2, CRE-luciferase, bursicon-stimulated, 4 h;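 active means drop in luminescence signal, shown as inhibition above about 50% in the replicate tests, limit read from the data, passing the limit was not always enough; inconclusive means probably only some replicates passing the limit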;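 further: agonist challenge used bursicon conditioned medium at about half maximal strength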
TROY NFkB inh = inhibitors of TROY-dependent NF-kB signaling; Q293 LMP1-TROYcd NF-kB luciferase reporter, 4 h; inhibition, % at 10 µM; 360,000 compounds, 0.98% hits; AID 1347056;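 active means compounds whose plate-normalised and pattern-corrected inhibition of the luciferase reporter signal at the single screening dose is 50% or more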
TWEAK Fn14 block = blocks TWEAK-Fn14 interaction in a reporter cell assay; 360,000 compounds, 2% hits; AID 1159606; TWEAK-stimulated Fn14 reporter cells, luciferase luminescence, 8 h; inhibition, % at 10 µM; in the data active means inhibition above about 50%
A number is an active result.

Results for Cc1c(C)n(CC(O)CN2CCN(C)CC2)c2ccccc12 (stereo unspecified) ?
LMP1 NFkB inh: 60; HSF1 activator: inactive; HSF1 inh: inactive; LGR2 antag: inactive; TROY NFkB inh: inactive; TWEAK Fn14 block: inactive

How did CCCS(=O)(=O)N1CCCC(C(=O)NC2CCCC(C)C2C)C1 (stereo unspecified) do in these assays?
LMP1 NFkB inh: 59.5; HSF1 activator: inactive; HSF1 inh: inactive; TROY NFkB inh: inactive; TWEAK Fn14 block: inactive

What do the screens show for `O=C(NC1CCCC1)N1CC2(C1)[C@@H](c1ccccc1)[C@@H](CO)N2CC1CCCC1`?
LGR2 antag: inactive

Results for Cc1ccccc1-n1c(=O)cc(N2CCc3ccccc32)[nH]c1=O ?
LMP1 NFkB inh: inactive; HSF1 activator: inactive; HSF1 inh: -79; LGR2 antag: inactive; TROY NFkB inh: inactive; TWEAK Fn14 block: inactive

How did CC(=O)c1c(C)oc2c1cc(O)c1ccccc12 do in these assays?
LMP1 NFkB inh: inactive; HSF1 activator: inactive; HSF1 inh: inactive; LGR2 antag: inactive; TROY NFkB inh: inactive; TWEAK Fn14 block: inactive

Results for O=C(Cc1ccccn1)N1CC2(C1)[C@@H](c1ccccc1)[C@@H](CO)N2C(=O)c1ccccc1 ?
LGR2 antag: inactive

Results for Cc1cccc(S(=O)(=O)N2C[C@H]3[C@@H](c4ccccc42)[C@H](CO)N3C(=O)C2CC2)c1 ?
LGR2 antag: inactive

How did CC(=O)N1CCCC(c2cc(C(=O)Nc3ccccc3)no2)C1 (stereo unspecified) do in these assays?
LGR2 antag: 88; TROY NFkB inh: 80; TWEAK Fn14 block: 101

How did CCCn1c(NCc2cccc(OC)c2OC)nc2ccccc21 do in these assays?
LMP1 NFkB inh: inactive; HSF1 activator: inactive; HSF1 inh: inactive; TROY NFkB inh: inactive; TWEAK Fn14 block: inactive

Results for CC(=O)c1ccc(NC(=O)C(C)n2nc(-c3ccccc3)c3cc(Cl)ccc32)cc1 (stereo unspecified) ?
LMP1 NFkB inh: inactive; HSF1 activator: inactive; HSF1 inh: -67; LGR2 antag: inactive; TROY NFkB inh: inactive; TWEAK Fn14 block: inactive

Results for COc1ccccc1NS(=O)(=O)c1cc(NC(=O)c2ccc3ccccc3n2)ccc1Cl ?
LMP1 NFkB inh: inactive; HSF1 activator: inactive; HSF1 inh: inactive; LGR2 antag: inactive; TROY NFkB inh: inactive; TWEAK Fn14 block: inactive

How did Cc1noc(C)c1COc1ccc(C(=O)OCC(=O)Nc2c(C)n(C)n(-c3ccccc3)c2=O)cc1 do in these assays?
LMP1 NFkB inh: inactive; HSF1 activator: inactive; HSF1 inh: -56; LGR2 antag: inactive; TROY NFkB inh: inactive; TWEAK Fn14 block: inactive

Results for O=C(NC(=S)NC1CCCC1)c1ccccc1 ?
LMP1 NFkB inh: inactive; HSF1 activator: inactive; HSF1 inh: inactive; LGR2 antag: inactive; TROY NFkB inh: inactive; TWEAK Fn14 block: inactive

What do the screens show for `COc1ccc2c3c(n(C)c2c1)[C@@H](CO)N(Cc1ccc(F)cc1)CC31CN(CC2CCOCC2)C1`?
LGR2 antag: inactive

What do the screens show for `CCCC(=O)Nc1ccc(Cl)c(NC(=O)c2ccc([N+](=O)[O-])cc2Cl)c1`?
LMP1 NFkB inh: inactive; HSF1 activator: inactive; HSF1 inh: -64; LGR2 antag: inactive; TROY NFkB inh: inactive; TWEAK Fn14 block: inactive

How did CCOC(=O)c1cnc(Nc2nc3ccccc3o2)nc1C do in these assays?
LMP1 NFkB inh: 64.9; HSF1 activator: inactive; HSF1 inh: inactive; LGR2 antag: 82.2; TROY NFkB inh: 56.1; TWEAK Fn14 block: 93.5

What do the screens show for `COc1ccc(OC)c2c1C(=O)CC2C` (stereo unspecified)?
LMP1 NFkB inh: inactive; LGR2 antag: inactive; TROY NFkB inh: inactive; TWEAK Fn14 block: inactive

What do the screens show for `O=C(/C=C/c1cccc(Br)c1)c1ccc2c(c1)OCO2`?
LMP1 NFkB inh: inactive; HSF1 activator: inactive; HSF1 inh: inactive; LGR2 antag: inactive; TROY NFkB inh: inactive; TWEAK Fn14 block: 60

Results for O=C(CN1CCOCC1)NCC[C@H]1CC[C@H](NS(=O)(=O)c2ccc(Cl)cc2)[C@H](CO)O1 ?
LGR2 antag: inactive

Results for Cc1ccc(-c2nc3c(c(=O)[nH]c(=O)n3Cc3ccccc3)n2Cc2ccccc2)o1 ?
LMP1 NFkB inh: inactive; HSF1 activator: 62; HSF1 inh: inactive; LGR2 antag: inactive; TROY NFkB inh: inactive; TWEAK Fn14 block: inactive

Results for O=S1(=O)CCC(NC(=S)NC2CCS(=O)(=O)C2)C1 (stereo unspecified) ?
LMP1 NFkB inh: inactive; HSF1 activator: inactive; HSF1 inh: inactive; LGR2 antag: inactive; TROY NFkB inh: inactive; TWEAK Fn14 block: inactive

How did CC(=O)N(C)C[C@@H]1Oc2cc(C#Cc3cccnc3)ccc2S(=O)(=O)N([C@H](C)CO)C[C@H]1C do in these assays?
LGR2 antag: inactive

What do the screens show for `COc1ccccc1CCC(=O)OCC(=O)Nc1c(Br)cc(C)cc1Br`?
LMP1 NFkB inh: inactive; HSF1 activator: 61; HSF1 inh: inactive; LGR2 antag: inactive; TROY NFkB inh: inactive; TWEAK Fn14 block: inactive

What do the screens show for `Clc1ccc2nc(CSc3nc4ccccc4o3)cn2c1`?
LMP1 NFkB inh: inactive; HSF1 activator: 100; HSF1 inh: inactive; TROY NFkB inh: inactive; TWEAK Fn14 block: inactive

What do the screens show for `Cc1ccc(SCc2cn3c(C)csc3n2)cc1`?
LMP1 NFkB inh: inactive; HSF1 activator: 91; HSF1 inh: inactive; LGR2 antag: inactive; TROY NFkB inh: inactive; TWEAK Fn14 block: inactive

How did CCCNC(=O)C[C@@H]1C[C@@H]2c3cc(NC(=O)c4ccc5c(c4)OCO5)ccc3O[C@@H]2[C@H](CO)O1 do in these assays?
LGR2 antag: inactive

How did O=C(C[C@@H]1CC[C@@H]2[C@H](COC[C@H](O)CN2S(=O)(=O)c2ccc(F)cc2)O1)N[C@@H]1CCN(Cc2ccccc2)C1 do in these assays?
LGR2 antag: inactive

How did CN1CCN(C(=O)C[C@@H]2CC[C@H]3[C@@H](COC[C@@H](O)CN3C(=O)C3CC3)O2)CC1 do in these assays?
LGR2 antag: inactive

How did C[C@H](CO)N1C[C@H](C)[C@H](CN(C)Cc2cccc(F)c2)Oc2ncc(-c3ccccc3F)cc2C1=O do in these assays?
LGR2 antag: inactive

How did COC(=O)C[C@@H]1C[C@@H]2c3cc(NC(=O)Nc4ccc(F)cc4)ccc3O[C@@H]2[C@@H](CO)O1 do in these assays?
LGR2 antag: inactive

How did C[C@@H]1CN([C@H](C)CO)C(=O)c2cc(C#Cc3ccccc3)cnc2O[C@@H]1CN(C)C(=O)C1CC1 do in these assays?
LGR2 antag: inactive

How did O=C(C[C@H]1CC[C@H](NS(=O)(=O)c2cccc(F)c2)[C@@H](CO)O1)NCc1ccc2c(c1)OCO2 do in these assays?
LGR2 antag: inactive

How did Cc1ccc(C)c(NC(=O)COc2coc(CN3CCc4ccccc4C3)cc2=O)c1 do in these assays?
LMP1 NFkB inh: inactive; HSF1 activator: inactive; HSF1 inh: -51; LGR2 antag: inactive; TROY NFkB inh: inactive; TWEAK Fn14 block: inactive

How did Clc1ccc(-c2cc(CSc3ccccc3)on2)cc1 do in these assays?
LMP1 NFkB inh: inactive; HSF1 activator: 66; HSF1 inh: inactive; TROY NFkB inh: inactive; TWEAK Fn14 block: inactive

Bioassay records: PubChem BioAssay, several laboratories
